# The full list was thinned out, with the strongest signals kept by preference.
# B1: Tamarinin (protein)
# chain: CDDSARAGNIVVYWGQGGSDNSEGSLKEACKSGHYNMIVLQQLIVYDDGRDPDLNLGAHCSDCTKLEEQIKYCQNKDIKILLQIGQVVPTQEDVKDVTKNLSEYLLKNFFSGKSGPLGEVYLNGIDIASVPEGNNLKFDELVEALNDSSTERRIYLSASPLCVYPDYYLNKAIQTEKLDFLFVQFFYQNPCIYTEGNPENLFEAMKTWTKNVPESMIFMALPATPNLDGYIPPRVLNKEILPAVSEASNFAGVMIFDRYFDRFRKYSSKIK
# Key:
# Assay in all cases: glycan array binding signal (z-score within array); higher = stronger binding
# Conditions in all cases: glycan notation: IUPAC condensed, linker removed
# [1] = target: Fuc(a1-2)Gal(b1-3)GlcNAc(b1-2)Man(a1-3)[Fuc(a1-2)Gal(b1-3)GlcNAc(b1-2)Man(a1-6)]Man(b1-4)GlcNAc(b1-4)GlcNAc
# Outline: (§1)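 Glycan array data were curated from 3228 arrays in the Consortium for Functional Glycomics database and kept only where the protein sequence was available. Glycan names were converted to IUPAC-condensed notation, and columns mapping to the same glycan were averaged. The binding signal is a within-array Z-score, averaged across arrays of the same protein sequence at different concentrations or buffers and across linkers. Negative Z-scores can be read as non-binding.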
# [2] = target: Fuc(a1-2)Gal(b1-4)Glc6S
# Outline: as §1
# [3] = target: Fuc(a1-2)Gal(b1-4)GlcNAc(b1-3)Gal(b1-4)GlcNAc
# Outline: as §1
# [4] = target: Fuc(a1-2)Gal(b1-4)GlcNAc(b1-3)GalNAc
# Outline: as §1
# [5] = target: Fuc(a1-2)Gal(b1-4)GlcNAc(b1-3)[Fuc(a1-2)Gal(b1-4)GlcNAc(b1-6)]GalNAc
# Outline: as §1
# [6] = target: Fuc(a1-2)Gal(b1-4)GlcNAc(b1-3)[Fuc(a1-3)[Gal(b1-4)]GlcNAc(b1-6)]Gal(b1-4)Glc
# Outline: as §1
# [7] = target: Fuc(a1-2)Gal6S(b1-3)GlcNAc6S
# Outline: as §1
# [8] = target: Fuc(a1-2)Gal6S(b1-4)Glc
# Outline: as §1
# [9] = target: Fuc(a1-2)[Gal(a1-3)]Gal
# Outline: as §1
# [10] = target: Fuc(a1-2)[GalNAc(a1-3)]Gal
# Outline: as §1
# [11] = target: Fuc(a1-2)[GalNAc(a1-3)]Gal(b1-3)GalNAc(a1-3)[Fuc(a1-2)]Gal(b1-4)GlcNAc
# Outline: as §1
# [12] = target: Fuc(a1-3)[Gal(b1-4)]GlcNAc(b1-3)Gal(b1-3)[Fuc(a1-4)]GlcNAc
# Outline: as §1
# [13] = target: Fuc(a1-3)[Gal(b1-4)]GlcNAc(b1-3)Gal(b1-4)[Fuc(a1-3)]GlcNAc
# Outline: as §1
# [14] = target: Fuc(a1-3)[Gal(b1-4)]GlcNAc(b1-6)GalNAc
# Outline: as §1
# [15] = target: Fuc(a1-3)[GalNAc(b1-4)]GlcNAc
# Outline: as §1
# [16] = target: Gal(a1-2)Gal
# Outline: as §1
# [17] = target: Gal(a1-3)Gal(b1-3)GlcNAc
# Outline: as §1
# [18] = target: Gal(b1-3)Gal(b1-4)GlcNAc
# Outline: as §1
# [19] = target: Gal(b1-3)GlcNAc(b1-3)Gal(b1-3)GlcNAc
# Outline: as §1
# [20] = target: Gal(b1-3)GlcNAc(b1-3)Gal(b1-4)GlcNAc(b1-3)Gal(b1-4)GlcNAc(b1-2)[Gal(b1-3)GlcNAc(b1-3)Gal(b1-4)GlcNAc(b1-3)Gal(b1-4)GlcNAc(b1-6)]Man(a1-6)[Gal(b1-3)GlcNAc(b1-3)Gal(b1-4)GlcNAc(b1-3)Gal(b1-4)GlcNAc(b1-2)Man(a1-3)]Man(b1-4)GlcNAc(b1-4)[Fuc(a1-6)]GlcNAc
# Outline: as §1
# [21] = target: Gal(b1-3)[Fuc(a1-4)]GlcNAc(b1-2)Man
# Outline: as §1
# [22] = target: Gal(b1-3)[Fuc(a1-4)]GlcNAc(b1-2)Man(a1-3)[Gal(b1-3)[Fuc(a1-4)]GlcNAc(b1-2)Man(a1-6)]Man(b1-4)GlcNAc(b1-4)[Fuc(a1-6)]GlcNAc
# Outline: as §1
# [23] = target: Gal(b1-3)[Fuc(a1-4)]GlcNAc(b1-6)GalNAc
# Outline: as §1
# [24] = target: Gal(b1-3)[Neu5Ac(a2-6)]GlcNAc(b1-4)Gal(b1-4)Glc
# Outline: as §1
# [25] = target: Gal(b1-3)[Neu5Ac(b2-6)]GalNAc
# Outline: as §1
# [26] = target: Gal(b1-4)GlcNAc(b1-3)Gal(b1-4)Glc
# Outline: as §1
# [27] = target: Gal(b1-4)GlcNAc(b1-3)Gal(b1-4)GlcNAc(b1-3)Gal(b1-4)GlcNAc(b1-3)Gal(b1-4)GlcNAc(b1-3)Gal(b1-4)GlcNAc(b1-2)Man(a1-3)[Gal(b1-4)GlcNAc(b1-3)Gal(b1-4)GlcNAc(b1-3)Gal(b1-4)GlcNAc(b1-3)Gal(b1-4)GlcNAc(b1-3)Gal(b1-4)GlcNAc(b1-2)Man(a1-6)]Man(b1-4)GlcNAc(b1-4)GlcNAc
# Outline: as §1
# [28] = target: Gal3S(b1-4)[Fuc(a1-3)]Glc6S
# Outline: as §1
# [29] = target: Gal6S(b1-4)GlcNAc6S
# Outline: as §1
# [30] = target: GalNAc3S(b1-4)GlcNAc
# Outline: as §1
# [31] = target: GalNAc6S(b1-4)GlcNAc
# Outline: as §1
# [32] = target: Glc(a1-4)Glc(a1-4)Glc(a1-4)Glc
# Outline: as §1
# [33] = target: Glc(a1-6)Glc(a1-6)Glc
# Outline: as §1
# [34] = target: Glc(a1-6)Glc(a1-6)Glc(a1-6)Glc
# Outline: as §1
# [35] = target: GlcA(b1-6)Gal
# Outline: as §1
# [36] = target: GlcNAc(b1-3)Gal(b1-4)GlcNAc(b1-3)Gal(b1-4)GlcNAc(b1-3)Gal(b1-4)GlcNAc(b1-3)Gal(b1-4)GlcNAc(b1-2)Man(a1-3)[GlcNAc(b1-3)Gal(b1-4)GlcNAc(b1-3)Gal(b1-4)GlcNAc(b1-3)Gal(b1-4)GlcNAc(b1-3)Gal(b1-4)GlcNAc(b1-2)Man(a1-6)]Man(b1-4)GlcNAc(b1-4)[Fuc(a1-6)]GlcNAc
# Outline: as §1
# [37] = target: GlcNAc(b1-3)Gal(b1-4)GlcNAc(b1-3)[GlcNAc(b1-3)Gal(b1-4)GlcNAc(b1-3)]GalNAc
# Outline: as §1
# [38] = target: GlcNAc(b1-3)Man
# Outline: as §1
# [39] = target: Man(a1-2)Man(a1-2)Man(a1-6)[Man(a1-3)]Man
# Outline: as §1
# [40] = target: Man(a1-2)Man(a1-6)[Man(a1-3)]Man(a1-6)[Man(a1-2)Man(a1-2)Man(a1-3)]Man
# Outline: as §1
# [41] = target: Man(a1-3)[Man(a1-6)]Man
# Outline: as §1
# [42] = target: Man(a1-3)[Man(a1-6)]Man(a1-6)[Man(a1-2)Man(a1-3)]Man(b1-4)GlcNAc(b1-4)GlcNAc
# Outline: as §1
# [43] = target: Neu5Ac(a2-3)Gal(b1-3)[Fuc(a1-4)]GlcNAc(b1-3)Gal(b1-4)[Fuc(a1-3)]GlcNAc
# Outline: as §1
# [44] = target: Neu5Ac(a2-3)Gal(b1-4)GlcNAc
# Outline: as §1
# [45] = target: Neu5Ac(a2-3)Gal(b1-4)GlcNAc(b1-3)Gal(b1-4)GlcNAc(b1-3)Gal(b1-4)GlcNAc
# Outline: as §1
# [46] = target: Neu5Ac(a2-3)Gal6S(b1-4)[Fuc(a1-3)]GlcNAc
# Outline: as §1
# [47] = target: Neu5Ac(a2-6)Gal(b1-3)GlcNAc(b1-3)[Gal(b1-4)GlcNAc(b1-6)]Gal(b1-4)Glc
# Outline: as §1
# [48] = target: Neu5Ac(a2-6)Gal(b1-4)GlcNAc
# Outline: as §1
# [49] = target: Neu5Ac(a2-6)Gal(b1-4)GlcNAc(b1-2)Man(a1-3)[Neu5Ac(a2-6)Gal(b1-4)GlcNAc(b1-2)Man(a1-6)]Man(b1-4)GlcNAc(b1-4)[Fuc(a1-6)]GlcNAc
# Outline: as §1
# [50] = target: Neu5Ac(a2-6)Gal(b1-4)GlcNAc(b1-3)GalNAc
# Outline: as §1
# [51] = target: Neu5Ac(a2-6)Gal(b1-4)GlcNAc(b1-6)[Gal(b1-3)GlcNAc(b1-3)]Gal(b1-4)Glc
# Outline: as §1
# [52] = target: Neu5Ac(a2-8)Neu5Ac(a2-3)Gal(b1-4)Glc
# Outline: as §1
# [53] = target: Neu5Gc(a2-3)Gal(b1-4)GlcNAc(b1-3)Gal(b1-4)GlcNAc(b1-2)Man(a1-3)[Neu5Gc(a2-3)Gal(b1-4)GlcNAc(b1-3)Gal(b1-4)GlcNAc(b1-2)Man(a1-6)]Man(b1-4)GlcNAc(b1-4)GlcNAc
# Outline: as §1
# [54] = target: Neu5Gc(a2-8)Neu5Gc(a2-6)Gal(b1-4)GlcNAc
# Outline: as §1
binder,measurement,setting,value
B1,glycan array binding signal (z-score),[1],0.79
same,glycan array binding signal (z-score),[2],-0.241
same,glycan array binding signal (z-score),[3],-0.361
same,glycan array binding signal (z-score),[4],0.146
same,glycan array binding signal (z-score),[5],4.01
same,glycan array binding signal (z-score),[6],-0.458
same,glycan array binding signal (z-score),[7],4.89
same,glycan array binding signal (z-score),[8],-0.164
same,glycan array binding signal (z-score),[9],-0.275
same,glycan array binding signal (z-score),[10],-0.388
same,glycan array binding signal (z-score),[11],-0.292
same,glycan array binding signal (z-score),[12],-0.377
same,glycan array binding signal (z-score),[13],0.223
same,glycan array binding signal (z-score),[14],-0.129
same,glycan array binding signal (z-score),[15],-0.154
same,glycan array binding signal (z-score),[16],-0.001
same,glycan array binding signal (z-score),[17],-0.375
same,glycan array binding signal (z-score),[18],11.2
same,glycan array binding signal (z-score),[19],-0.135
same,glycan array binding signal (z-score),[20],4.61
same,glycan array binding signal (z-score),[21],1.45
same,glycan array binding signal (z-score),[22],3.52
same,glycan array binding signal (z-score),[23],-0.371
same,glycan array binding signal (z-score),[24],2.92
same,glycan array binding signal (z-score),[25],-0.455
same,glycan array binding signal (z-score),[26],0.79
same,glycan array binding signal (z-score),[27],-0.24
same,glycan array binding signal (z-score),[28],-0.238
same,glycan array binding signal (z-score),[29],-0.214
same,glycan array binding signal (z-score),[30],2.59
same,glycan array binding signal (z-score),[31],2.4
same,glycan array binding signal (z-score),[32],-0.232
same,glycan array binding signal (z-score),[33],-0.034
same,glycan array binding signal (z-score),[34],0.415
same,glycan array binding signal (z-score),[35],0.165
same,glycan array binding signal (z-score),[36],-0.061
same,glycan array binding signal (z-score),[37],-0.332
same,glycan array binding signal (z-score),[38],0.095
same,glycan array binding signal (z-score),[39],14.1
same,glycan array binding signal (z-score),[40],-0.298
same,glycan array binding signal (z-score),[41],0.04
same,glycan array binding signal (z-score),[42],-0.295
same,glycan array binding signal (z-score),[43],3.05
same,glycan array binding signal (z-score),[44],-0.352
same,glycan array binding signal (z-score),[45],-0.251
same,glycan array binding signal (z-score),[46],-0.371
same,glycan array binding signal (z-score),[47],-0.386
same,glycan array binding signal (z-score),[48],-0.341
same,glycan array binding signal (z-score),[49],-0.131
same,glycan array binding signal (z-score),[50],5.41
same,glycan array binding signal (z-score),[51],-0.361
same,glycan array binding signal (z-score),[52],-0.395
same,glycan array binding signal (z-score),[53],-0.36
same,glycan array binding signal (z-score),[54],-0.477

# Source: the supplement of paper PMC8728848
